{"source": "the supplement of paper PMC12282887", "system": "E. coli BW25113 marRABp lux reporter", "assay": "promoter activity interaction Z-score (Lux/OD deviation from empty-vector control); higher = stronger promoter induction by the compound", "description": "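E. coli BW25113 (wild type or ΔmarA/ΔsoxS/Δrob) carrying pTU175 luxCDABE promoter reporters was grown in LB in 384-well plates at 37°C with each of 94 compounds at 4 two-fold concentrations, in biological duplicates. Luminescence and OD600 were read every 30 min for 12 h and integrated as AUC over 8 h (0-8 h WT, 1-9 h mutants). Lux AUC was divided by OD AUC; the interaction score is the residual of a Huber robust fit of each promoter against the empty-vector control, then Z-transformed per promoter.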", "note": "± gives the standard deviation of the averaged measurements."}
{"compound": "O=C(N[C@H](CO)[C@H](O)c1ccc([N+](=O)[O-])cc1)C(Cl)Cl", "note": "[Chloramphenicol]", "values": [{"measurement": "promoter activity interaction Z-score", "setting": "0.12 µg/ml, genetic background: wild type", "result": "0.131 ± 0.36"}, {"measurement": "promoter activity interaction Z-score", "setting": "0.12 µg/ml, genetic background: ΔmarA", "result": "0.172 ± 0.061"}, {"measurement": "promoter activity interaction Z-score", "setting": "0.12 µg/ml, genetic background: Δrob", "result": "0.31 ± 0.053"}, {"measurement": "promoter activity interaction Z-score", "setting": "0.12 µg/ml, genetic background: ΔsoxS", "result": "0.215 ± 0.0078"}, {"measurement": "promoter activity interaction Z-score", "setting": "0.24 µg/ml, genetic background: wild type", "result": "0.735 ± 0.19"}, {"measurement": "promoter activity interaction Z-score", "setting": "0.24 µg/ml, genetic background: ΔmarA", "result": "0.695 ± 0.4"}, {"measurement": "promoter activity interaction Z-score", "setting": "0.24 µg/ml, genetic background: Δrob", "result": "0.342 ± 0.21"}, {"measurement": "promoter activity interaction Z-score", "setting": "0.24 µg/ml, genetic background: ΔsoxS", "result": "0.497 ± 0.14"}, {"measurement": "promoter activity interaction Z-score", "setting": "0.48 µg/ml, genetic background: wild type", "result": "1.43 ± 0.31"}, {"measurement": "promoter activity interaction Z-score", "setting": "0.48 µg/ml, genetic background: ΔmarA", "result": "1.26 ± 0.45"}, {"measurement": "promoter activity interaction Z-score", "setting": "0.48 µg/ml, genetic background: Δrob", "result": "0.873 ± 0.55"}, {"measurement": "promoter activity interaction Z-score", "setting": "0.48 µg/ml, genetic background: ΔsoxS", "result": "1.19 ± 0.34"}, {"measurement": "promoter activity interaction Z-score", "setting": "1 µg/ml, genetic background: wild type", "result": "0.553 ± 0.19"}, {"measurement": "promoter activity interaction Z-score", "setting": "1 µg/ml, genetic background: ΔmarA", "result": "-0.609 ± 0.26"}, {"measurement": "promoter activity interaction Z-score", "setting": "1 µg/ml, genetic background: ΔsoxS", "result": "1.31 ± 0.5"}]}
{"compound": "Cc1cc(NS(=O)(=O)c2ccc(N)cc2)no1", "note": "[Sulfamethoxazole]", "values": [{"measurement": "promoter activity interaction Z-score", "setting": "3.2 µg/ml, genetic background: wild type", "result": "0.00674 ± 0.34"}, {"measurement": "promoter activity interaction Z-score", "setting": "3.2 µg/ml, genetic background: ΔmarA", "result": "0.0321 ± 0.081"}, {"measurement": "promoter activity interaction Z-score", "setting": "3.2 µg/ml, genetic background: Δrob", "result": "0.113 ± 0.29"}, {"measurement": "promoter activity interaction Z-score", "setting": "3.2 µg/ml, genetic background: ΔsoxS", "result": "-0.135 ± 0.18"}, {"measurement": "promoter activity interaction Z-score", "setting": "6.3 µg/ml, genetic background: wild type", "result": "0.078 ± 0.084"}, {"measurement": "promoter activity interaction Z-score", "setting": "6.3 µg/ml, genetic background: ΔmarA", "result": "0.138 ± 0.34"}, {"measurement": "promoter activity interaction Z-score", "setting": "6.3 µg/ml, genetic background: Δrob", "result": "0.302 ± 0.037"}, {"measurement": "promoter activity interaction Z-score", "setting": "6.3 µg/ml, genetic background: ΔsoxS", "result": "0.0733 ± 0.34"}, {"measurement": "promoter activity interaction Z-score", "setting": "12.7 µg/ml, genetic background: wild type", "result": "0.411 ± 0.27"}, {"measurement": "promoter activity interaction Z-score", "setting": "12.7 µg/ml, genetic background: ΔmarA", "result": "0.542 ± 0.015"}, {"measurement": "promoter activity interaction Z-score", "setting": "12.7 µg/ml, genetic background: Δrob", "result": "0.6901 ± 0.0031"}, {"measurement": "promoter activity interaction Z-score", "setting": "12.7 µg/ml, genetic background: ΔsoxS", "result": "0.275 ± 0.14"}, {"measurement": "promoter activity interaction Z-score", "setting": "25.3 µg/ml, genetic background: wild type", "result": "0.782 ± 0.098"}, {"measurement": "promoter activity interaction Z-score", "setting": "25.3 µg/ml, genetic background: ΔmarA", "result": "1.15 ± 0.06"}, {"measurement": "promoter activity interaction Z-score", "setting": "25.3 µg/ml, genetic background: Δrob", "result": "1.2 ± 0.13"}, {"measurement": "promoter activity interaction Z-score", "setting": "25.3 µg/ml, genetic background: ΔsoxS", "result": "1.31 ± 0.61"}]}
{"compound": "C[C@]12CCC(=O)C=C1CC[C@@H]1[C@@H]2[C@@H](O)C[C@@]2(C)[C@H]1CC[C@]2(O)C(=O)CO", "note": "[Hydrocortisone]", "values": [{"measurement": "promoter activity interaction Z-score", "setting": "22.7 µg/ml, genetic background: wild type", "result": "-0.21 ± 0.0069"}, {"measurement": "promoter activity interaction Z-score", "setting": "22.7 µg/ml, genetic background: ΔmarA", "result": "-0.342 ± 0.029"}, {"measurement": "promoter activity interaction Z-score", "setting": "22.7 µg/ml, genetic background: Δrob", "result": "-0.0926 ± 0.12"}, {"measurement": "promoter activity interaction Z-score", "setting": "22.7 µg/ml, genetic background: ΔsoxS", "result": "-0.27 ± 0.066"}, {"measurement": "promoter activity interaction Z-score", "setting": "45.3 µg/ml, genetic background: wild type", "result": "-0.258 ± 0.11"}, {"measurement": "promoter activity interaction Z-score", "setting": "45.3 µg/ml, genetic background: ΔmarA", "result": "-0.377 ± 0.024"}, {"measurement": "promoter activity interaction Z-score", "setting": "45.3 µg/ml, genetic background: Δrob", "result": "-0.12 ± 0.044"}, {"measurement": "promoter activity interaction Z-score", "setting": "45.3 µg/ml, genetic background: ΔsoxS", "result": "-0.15 ± 0.019"}, {"measurement": "promoter activity interaction Z-score", "setting": "90.6 µg/ml, genetic background: wild type", "result": "-0.225 ± 0.18"}, {"measurement": "promoter activity interaction Z-score", "setting": "90.6 µg/ml, genetic background: ΔmarA", "result": "-0.395 ± 0.011"}, {"measurement": "promoter activity interaction Z-score", "setting": "90.6 µg/ml, genetic background: Δrob", "result": "-0.23 ± 0.18"}, {"measurement": "promoter activity interaction Z-score", "setting": "90.6 µg/ml, genetic background: ΔsoxS", "result": "-0.551 ± 0.19"}, {"measurement": "promoter activity interaction Z-score", "setting": "181.2 µg/ml, genetic background: wild type", "result": "-0.465 ± 0.21"}, {"measurement": "promoter activity interaction Z-score", "setting": "181.2 µg/ml, genetic background: ΔmarA", "result": "-0.467 ± 0.023"}, {"measurement": "promoter activity interaction Z-score", "setting": "181.2 µg/ml, genetic background: Δrob", "result": "-0.34 ± 0.16"}, {"measurement": "promoter activity interaction Z-score", "setting": "181.2 µg/ml, genetic background: ΔsoxS", "result": "-0.371 ± 0.24"}]}
